Screens as filed in PubChem.
Shiga toxin inh: Shiga toxin inhibition | Vero cells, Shiga toxin protein synthesis inhibition reporter | inhibition, % at 38.7 µM | 290,000 compounds, 9.2% hits; in the data active = inhibition mostly above about 28%, no sharp cut-off; inactive = mostly below about 43%
Pf growth 48h: P. falciparum growth inhibition at 48 hours (one generation); P. falciparum luciferase growth in erythrocytes, 48 h; Potency, µM (titrated, usually from 28.7 µM), usual class: inhibitors; 310,000 compounds, 5.9% hits; AID 504832
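Luciferase-expressing P. falciparum in infected erythrocytes (2% hematocrit, 0.1% parasitemia final) in RPMI 1640/0.5% Albumax were exposed to compound for 48 hours at 37 C, 5% CO2; growth read as luminescence.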
CHX counter: counter-screen hit for Shiga toxin inhibitors, cycloheximide; cell reporter, cycloheximide protein synthesis inhibition counterscreen; max response, %; AID 2314; 300,000 compounds, 12% hits; in the data active = max response mostly above about 13%, no sharp cut-off; inactive = mostly below about 14%; also: read at 38.3 µM for the half of the compounds with a filed dose
HCMV antiviral: inhibitors of human cytomegalovirus; 410,000 compounds, 4.5% hits; HFF cells, HCMV-luciferase reporter, 72 h; stronger effect = lower value; activity change, negative = inhibition, % at 57.5 µM; in the data active = activity change below about -60%; inconclusive = no clear call, values can overlap the other calls; inactive = above about -39%
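Two-dose cell screen: HFF monolayers treated with compounds and infected with luciferase-expressing HCMV at 1 PFU/cell, 72 h at 37C, then lysed for luciferase measurement.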
Pf growth 96h: inhibits malaria parasite growth, 96 h; P. falciparum luciferase reporter growth, 96 h; Potency, µM (series often up to 28.7 µM), actives largely listed as inhibitors; 320,000 compounds, 6.9% hits
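P. falciparum expressing integrated firefly luciferase, in erythrocytes at 2% hematocrit, 0.05% parasitemia, incubated with compounds 96 h at 37 C, 5% CO2. Growth inhibition read as loss of luminescence; two-generation exposure targets delayed-death apicoplast inhibitors.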
HCV inhibitor: blocks hepatitis C virus | Huh7.5.1 HCVcc-Cre infection, luciferase reporter, 44 h | Potency, µM (top dose mostly 41.8 µM), most hits filed as inhibitors | 340,000 compounds, 3.4% hits
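Antiviral activity was scored by luciferase reporter output from cells infected with HCVcc-Cre (~0.5 moi) in presence of compound, 44 h infection period, cells seeded 1,000/well 4 h prior.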
Hits are given with their value; . = inactive; ? = inconclusive; / = no result given; [ ] = dose if it differs, or a comment. Sampled rows, rich in hits. Any-hit rate of the full collection: about 21%. Unless noted, calls follow the shape of the dose curve; as a rule, active = well fitted inhibition curve with a large enough effect; inconclusive = small, poorly fitted or top-dose-only effect, or another doubt; inactive = no such curve, though single readings can be large or run the other way.

SMILES	Shiga toxin inh	Pf growth 48h	CHX counter	HCMV antiviral	Pf growth 96h	HCV inhibitor
Cc1ccc(Cl)cc1Nc1nn2c(=O)c3ccc(C(=O)NC(C)c4ccccc4)cc3nc2s1 (stereo unspecified)	/	/	/	.	/	/
COc1ccc(CCNC(=O)CSc2nnc3ccc(-c4ccccn4)nn23)cc1OC	/	.	/	.	?	.
COc1ccc(N2CCN(c3oc(-c4ccc(COc5cccc(C)c5)o4)nc3C#N)CC2)cc1	/	/	/	.	/	/
Fc1ccc(Nc2nc(NCc3cccs3)nc3ccsc23)cc1	/	/	/	.	/	/
CCOC(=O)c1c(CN(C)C)oc2cc(CN(C)C)c(O)c(CSc3ccccc3)c12	.	0.37µM	.	.	2.33µM	.
O=C(NNC(=O)c1cccc(Br)c1)Nc1ccc(Cl)cc1	.	.	.	.	.	.
COc1cc(/C=C2\Oc3cc(O)ccc3C2=O)ccc1O	70	.	51	.	?	.
CCn1cc(CN(C)S(=O)(=O)c2cccc([N+](=O)[O-])c2)cn1	.	.	.	.	?	.
COc1cc2c(cc1O)CC[n+]1cc3c(OC)c(OC)ccc3cc1-2	.	0.415µM	.	.	0.117µM	.[8.37 µM]
COc1ccc2[nH]c3c(c2c1)CCn1c-3nc2ccccc2c1=O	97	.	38	/	?	.
Cc1ccc(-c2[nH]c3ccccc3c2C(C[N+](=O)[O-])c2ccco2)cc1 (stereo unspecified)	.	9.3µM	20	.	/	.
Cc1ncc([N+](=O)[O-])n1Cc1ccc(Cl)cc1	.	.	.	.	.	.
CC(C)(C)NC(=O)COC(=O)c1ccccc1OCC(=O)Nc1ccc(Br)cc1	34.8	.	17.4	.	.	.
COc1ccc(OC)c(CCNC(=O)c2ccc3[nH]c(C)c(C)c3c2)c1	/	/	/	.	/	/
COc1ccc(C(C)=O)cc1COC(=O)c1ccc(S(=O)(=O)N(C)C)cc1	.	.	.	.	?	.
COC(=O)CC1C(=O)NCCN1C(=O)CSc1nc2ccc([N+](=O)[O-])cc2s1 (stereo unspecified)	.	10µM	.	?	?	.
CC(C)[N+](C)(CCOC(=O)C1c2ccccc2Oc2ccccc21)C(C)C	.	?	.	.	0.0147µM	?
CN1CCN(c2ccc(CNC(=O)c3ccc(-c4ccc(F)c(F)c4)c4ccoc34)cc2)CC1	/	/	/	.	/	/
c1ccc(-c2nc3ccccc3nc2N2CCOCC2)cc1	.	.	.	.	/	.
C/C(CC(=O)Nc1cccnc1)=N\NC(=O)C(C)Oc1ccc(Cl)cc1Cl (stereo unspecified)	.	.	.	.	?	.
Cc1ccc(S(=O)(=O)Nc2cccc3c2CCCC3)cc1	.	.	.	.	.	.
O=C(CCc1ccccc1)N=C1SC2CS(=O)(=O)CC2N1c1cccc(F)c1 (stereo unspecified)	.	.	.	.	.	.
Cc1ccc(F)c(NC(=O)c2c(-c3ccccc3)noc2C)c1	.	.	.	.	.	.
COc1ccc([N+](=O)[O-])cc1NC(=S)Nc1ccccc1	.	/	.	.	.	.
CCOc1cc(C(=O)NC)cc(OCC)c1OCC	.	.	.	.	?	.
SMILES	Shiga toxin inh	Pf growth 48h	CHX counter	HCMV antiviral	Pf growth 96h	HCV inhibitor
O=C(COc1ccccc1[N+](=O)[O-])Nc1cccnc1	89.8	.	31.1	?	.	.
COc1cccc(-c2noc(C(C)n3nc(C)c([N+](=O)[O-])c3C)n2)c1 (stereo unspecified)	.	.	18	.	.	.
CCOC(=O)C1CCN(CC(O)COCc2ccc3c(c2)OCO3)CC1 (stereo unspecified)	.	.	.	.	.	.
COc1cc2oc(=O)ccc2cc1O	.	/	.	/	/	/
CC1CCc2c(sc3ncnc(NCCN4CCOCC4)c23)C1 (stereo unspecified)	.	.	.	.	.	?
O=C(N/N=C/C(Br)=C\c1ccccc1)c1ccc2nc[nH]c2c1	.	.	19.1	-75.9	?	?
CCOC(=O)N1CCc2c(sc3c2c(=O)n(-c2ccc(CC)cc2)c(=O)n3CC(=O)NCC2CCCO2)C1 (stereo unspecified)	.	5.22µM	.	/	?	.
NC(=O)Cn1c(=O)n(-c2ccc(F)c(Cl)c2)c(=O)c2sc3ccccc3c21	/	/	/	.	/	/
O=S(=O)(c1ccc(Cl)cc1)c1nc(-c2ccccc2Br)oc1NCc1ccccc1	/	/	/	.	/	/
COc1ccc(C)cc1NC(=O)c1cc2ccccc2o1	.	?	.	.	.	.
COc1ccc(C2CC(c3cccs3)=NN2C(=O)CCC(=O)O)cc1 (stereo unspecified)	/	.	.	.	?	.
Cc1ccc(NS(=O)(=O)c2ccc3nc(-c4ccccc4)[nH]c3c2)cc1Cl	/	/	/	.	/	/
NC(=O)CCn1c(C(=O)c2ccc(Cl)cc2)c2ccccc2[n+]1[O-]	.	.	.	-88.1	.	.
Cc1cc(C)cc(N2CC(c3nc(-c4cccc(Cl)c4)no3)CC2=O)c1 (stereo unspecified)	/	/	/	.	/	/
COc1ccc(NC(=O)c2ccc(COc3ccc(C)cc3)o2)cc1	73	.	34	.	5.2µM	?
C=C(C)COc1ccc(-c2[nH]ncc2Oc2ccc(OC)cc2)c(O)c1	.	?	22	.	?	?
CCN(CC)CCn1c(NC(=O)c2ccccc2O)nc2ccccc21	/	.	26	?	.	?
N#Cc1nc(COc2ccccc2Cl)oc1N1CCCCCC1	.	.	.	.	?	.
COc1cccc(-c2noc(COc3cccc(C)c3C)n2)c1	/	/	/	.	/	/
CCc1cc(=O)oc2cc(C)c3c(C)coc3c12	.	.	.	.	/	11µM
COc1ccc(-c2coc3cc(OC(=O)N4CCOCC4)ccc3c2=O)cc1	31	.	26	?	?	.
O=C1C(=O)N(CCN2CCOCC2)C(c2ccncc2)/C1=C(/O)c1ccc2c(c1)OCO2 (stereo unspecified)	.	.	.	.	8.3µM	.
COc1ccc(CNC(=O)CN(C)Cc2ccc(C(C)(C)C)cc2)cc1	.	?	.	.	.	.
NC(=O)CSc1nc2cc([N+](=O)[O-])ccc2n1-c1cccc(C(F)(F)F)c1	.	.	.	.	?	.
Nc1ccc(C(=O)N/N=C/c2cn(Cc3ccccc3F)c3ccccc23)cc1	33	.	19	.	.	?
